Assay results published in PubChem BioAssay AID743327 (National Center for Advancing Translational Sciences (NCATS), 2014).
Activity calls are given as the source filed them. A call without a number means that no potency is given here. Calls come from the whole dose curve. Where a SMILES comes first, the peptide text is derived from it. [ ]: non-standard residue; d: D form. Orn = NCCC[C@H](N)C(=O)O

experiment: qHTS profiling of Chloroquine Analogs as inhibitors of Plasmodium falciparum (HB3) proliferation; settings: P. falciparum HB3 proliferation; series mostly up to 28.7 µM
Source text: Plasmodium falciparum is a virulent malarial parasite that kills 1-2 million people worldwide each year. Transmitted by mosquitoes, the sporozoite form of the parasite enters the blood stream to infect hepatocytes, where they become merozoites that infect red blood cells (erythrocytes). Within erythrocytes, merozoites begin a […] cycle of growth and division, after which the parasite is released to infect new red blood cells. Gametocytes, which form within erythrocytes as well, circulate in the bloodstream and are ingested by the mosquito, thereby completing the life cycle. To profile malarial isolates for differential chemical responses and to identify inhibitors of malarial growth, an assay that measures P. falciparum growth and replication within erythrocytes was employed. This assay uses a DNA binding fluorescent dye (SYBR Green) to detect parasite DNA following cell lysis. Because mature erythrocytes lack DNA, only Plasmodium-derived DNA is detected.
The SYBR Green viability assay was adapted from a method described previously (Plouffe et al., 2008). For screening 3 ul culture medium was dispensed into 1536 well black clear bottom plates (Aurora Biotechnologies) using a Multidrop Combi (Thermo Fisher Scientific Inc.), 23 nL compounds in DMSO were added by a pin tool (Kalypsys), and 5 ul of erythrocytes infected with P. falciparum (0.3% parasitemia, 2.5% hematocrit final concentration) were added. The plates were incubated at 37 C in a humidified incubator in 5% CO2 for 72 h, and 2 ul lysis buffer (20 mM Tris HCl, 10 mM EDTA, 0.16% saponin, 1.6% triton X, 10X SYBR Green I supplied as 10,000X […] by Invitrogen) was added to each well. The plates were mixed for 25 sec with gentle shaking and incubated overnight at room temperature in the dark. The following morning, fluorescence intensity at 485(14) nm excitation and 535(25) nm emission wavelengths was measured on an EnVision (Perkin Elmer) plate reader. Plate reads were normalized relative to the control inhibitor (0.29 uM artemisinin) and vehicle (DMSO) wells present on each plate and then corrected by an algorithm using vehicle-only control plates at the beginning and end of the compound plate stack.

Row | SMILES | Potency
1 | NC(=NCc1ccccc1)NC(=O)c1nc(Cl)c(N)nc1N | inactive
2 | C[C@@H]1[C@@H](C(=O)C[C@H]2O[C@@H]3O[C@]4(C)CC[C@@H]5[C@H](C)CC[C@@H]([C@H]2C)[C@@]35OO4)O[C@@H]2O[C@]3(C)CC[C@H]4[C@H](C)CC[C@@H]1[C@@]24OO3 | inactive
3 | Cc1oncc1C(=O)Nc1ccc(C(F)(F)F)cc1 | inactive
4 | OB1OCc2cc(F)ccc21 | inactive
5 | Cn1cncc1[C@@](N)(c1ccc(Cl)cc1)c1ccc2c(c1)c(-c1cccc(Cl)c1)cc(=O)n2C | inactive
6 | C=CCON=C(C[C@H]1O[C@@H]2O[C@]3(C)CC[C@@H]4[C@H](C)CC[C@@H]([C@H]1C)[C@@]24OO3)[C@H]1O[C@@H]2O[C@]3(C)CC[C@H]4[C@H](C)CC[C@@H]([C@@H]1C)[C@@]24OO3 | inactive
7 | CC(C)C[C@@H]1NC(=O)[C@H](CCCN)NC(=O)[C@H](C(C)C)NC(=O)[C@@H]2CCCN2C(=O)[C@@H](Cc2ccccc2)NC(=O)[C@H](CC(C)C)NC(=O)[C@H](CCCN)NC(=O)[C@H](C(C)C)NC(=O)[C@@H]2CCCN2C(=O)[C@@H](Cc2ccccc2)NC1=O (cyclo(V[Orn]L[dF]PV[Orn]L[dF]P)) | inactive
8 | CN(C)CCOC(c1ccccc1)c1ccccc1 | inactive
9 | CC1=CC(=O)c2ccccc2C1=O | 2370 nM (active)
10 | CN(C)c1ccc2nc3ccc(=[N+](C)C)cc-3sc2c1 | 4.9 nM (active)
11 | O[C@H](c1cc(C(F)(F)F)nc2c(C(F)(F)F)cccc12)[C@H]1CCCCN1 | inactive
12 | C[C@@H]1[C@@H](CC(C[C@H]2O[C@@H]3O[C@]4(C)CC[C@@H]5[C@H](C)CC[C@@H]([C@H]2C)[C@@]35OO4)C[S+](=O)([O-])c2ccc(COC(=O)N(C)C)cc2)O[C@@H]2O[C@]3(C)CC[C@H]4[C@H](C)CC[C@@H]1[C@@]24OO3 (stereo not given in full) | 6.7 nM (active)
13 | C[C@@H]1[C@@H](CC(C[C@H]2O[C@@H]3O[C@]4(C)CC[C@@H]5[C@H](C)CC[C@@H]([C@H]2C)[C@@]35OO4)C(=O)NCc2ccc(F)cc2)O[C@@H]2O[C@]3(C)CC[C@H]4[C@H](C)CC[C@@H]1[C@@]24OO3 (stereo not given in full) | inactive
14 | CCCC(=O)O[C@]1(C(=O)CCl)[C@H](C)C[C@@H]2[C@H]3CCC4=CC(=O)C=C[C@]4(C)[C@@]3(F)C(=O)C[C@@]21C | inactive
15 | C[C@H]1c2cccc(O)c2C(O)=C2C(=O)[C@]3(O)C(O)=C(C(N)=O)C(=O)[C@@H](N(C)C)[C@@H]3[C@@H](O)[C@@H]21 | 8410 nM (active)
16 | CCCCN(CCCC)CC(O)c1cc(Cl)cc2c1-c1ccc(Cl)cc1C2=Cc1ccc(Cl)cc1 (stereo not given) | inactive
17 | CN1CCN(CCCN2c3ccccc3Sc3ccc(S(=O)(=O)N(C)C)cc32)CC1 | 716 nM (active)
18 | CCOc1ccc(F)cc1C1(O)C(N)=Nc2ccc(Cl)cc21 (stereo not given) | inactive
19 | CCc1ccc(OCc2ccccc2C(=O)Nc2ccc3nc(C)cc(N)c3c2)cc1 | 1190 nM (active)
20 | COc1cc2c(Nc3ccc(NC(=O)c4ccccc4)cc3)ncnc2cc1OCCCN1CCOCC1 | inactive

Row | SMILES | Potency
21 | O=C(Nc1ccc(Cl)cc1)Nc1ccc(Cl)c(Cl)c1 | 2110 nM (active)
22 | CCOc1ccccc1O[C@H](c1ccccc1)[C@H]1CNCCO1 | inactive
23 | Clc1ccc(COC(Cn2ccnc2)c2ccc(Cl)cc2Cl)c(Cl)c1 (stereo not given) | inactive
24 | Cc1cccc(C)c1OCC(N)C(C)C (stereo not given) | 18800 nM (active)
25 | CC(=O)O[C@@]12CO[C@@H]1C[C@H](O)[C@@]1(C)C(=O)[C@H](O)C3=C(C)[C@@H](OC(=O)[C@H](O)[C@@H](NC(=O)OC(C)(C)C)c4ccccc4)C[C@@](O)([C@@H](OC(=O)c4ccccc4)[C@H]21)C3(C)C | 9.4 nM (active)
26 | CNCCCCOc1ccccc1Cc1ccccc1 | inactive
27 | CCN(CC)CCOc1ccc2c(=O)c3ccc(Cl)cc3n(CCN(CC)CC)c2c1 | 530 nM (active)
28 | COc1cc(NC(C)CCCN)c2ncccc2c1 (stereo not given) | 804 nM (active)
29 | O=C(C[C@@H]1NCCC[C@@H]1O)Cn1cnc2ccccc2c1=O | inactive
30 | Cc1cccc(C)c1OCC(=O)N[C@@H](Cc1ccccc1)[C@@H](O)C[C@H](Cc1ccccc1)NC(=O)[C@H](C(C)C)N1CCCNC1=O | inactive
31 | CN1C[C@H](C(=O)N[C@]2(C)O[C@@]3(O)[C@@H]4CCCN4C(=O)[C@H](Cc4ccccc4)N3C2=O)C[C@@H]2c3cccc4[nH]cc(c34)C[C@H]21 | 530 nM (active)
32 | CCCC[C@@H]1C[C@@H](C(=O)NC([C@H](C)Cl)[C@H]2O[C@H](S)[C@H](O)[C@@H](O)[C@@H]2O)N(C)C1 (stereo not given in full) | 33.5 nM (active)
33 | O=C1C(=O)c2ccccc2C(O)=C1C1CCC(c2ccc(Cl)cc2)CC1 (stereo not given) | 0.5 nM (active)
34 | C#C[C@]1(O)CC[C@@H]2[C@H]3CCC4=CC(=O)CC[C@H]4[C@H]3C(=C)C[C@@]21CC | 749 nM (active)
35 | C[C@@H]1CC[C@H]2[C@@H](C)C(=O)O[C@@H]3OC4(C)CC[C@@H]1C32OO4 (stereo not given in full) | inactive
36 | C[N+]1(C)CCC(=C(c2ccccc2)c2ccccc2)CC1 | inactive
37 | COc1ncnc(NS(=O)(=O)c2ccc(N)cc2)c1OC | 1500 nM (active)
38 | CN(C)CC/C=C1\c2ccccc2COc2ccccc21 | 2540 nM (active)
39 | CCN(CC)CCOCCOC(=O)C(CC)(CC)c1ccccc1 | inactive
40 | C/C(=C\c1csc(C)n1)[C@@H]1C[C@@H]2O[C@]2(C)CCC[C@H](C)[C@H](O)[C@@H](C)C(=O)C(C)(C)[C@@H](O)CC(=O)O1 | inactive
